# Test results reported in PubChem BioAssay (NCATS).
# Values joined by “and” are separate entries in the source; they are usually repeats but may differ in a detail not shown here. Equal values may be shown once. Results filed as inconclusive are left out. Active and inactive are the calls of the source. Calls come from the whole dose curve. Peptide text beside a SMILES is read from it.
# Tested on: not listed separately
# Test: qHTS assay for small molecule agonists of retinoid X receptor alpha signaling (AID 588544)
# Settings: HEK293T RXRa-UAS-bla, beta-lactamase reporter, 18 h; 530 nm emission
row,SMILES,max response
1,Nc1ccc(S(N)(=O)=O)cc1,-11.9%
2,N[C@@H](Cc1cc(I)c(Oc2cc(I)c(O)c(I)c2)c(I)c1)C(=O)O,-7.79%
3,CS(=O)(=O)OCCCCOS(C)(=O)=O,-9.47% and 11.7%
4,CCc1nc(N)nc(N)c1-c1ccc(Cl)cc1,19.5% and 21%
5,COc1cc(OC)c(C(=O)CCCN2CCCC2)c(OC)c1,3.94%
6,CNC[C@H](O)c1ccc(O)c(O)c1,-11.1%
7,COC(=O)[C@H](Cc1ccccc1)NC(=O)[C@@H](N)CC(=O)O (H-Asp-Phe-OMe),3.6% and 1.05%
8,CCCc1cc(=O)[nH]c(=S)[nH]1,3.33% and 11.8%
9,c1ccc2[nH]c(-c3cscn3)nc2c1,8.2% and -19.9%
10,CC1(C)NC(=O)N(c2ccc([N+](=O)[O-])c(C(F)(F)F)c2)C1=O,13.6%
11,Cc1ccc(C)c(OCCCC(C)(C)C(=O)O)c1,26.9% and -2.09%
12,COc1c2occc2cc2ccc(=O)oc12,-1.38%

# Biological target: Retinoic acid receptor RXR-alpha (Homo sapiens) (UniProt P19793)
# Test: as above
# Settings: HEK293T RXRa-UAS-bla, beta-lactamase reporter, 18 h; series mostly up to 76.7 µM
# Sequence of Retinoic acid receptor RXR-alpha (Homo sapiens) (P19793 whole entry, looked up): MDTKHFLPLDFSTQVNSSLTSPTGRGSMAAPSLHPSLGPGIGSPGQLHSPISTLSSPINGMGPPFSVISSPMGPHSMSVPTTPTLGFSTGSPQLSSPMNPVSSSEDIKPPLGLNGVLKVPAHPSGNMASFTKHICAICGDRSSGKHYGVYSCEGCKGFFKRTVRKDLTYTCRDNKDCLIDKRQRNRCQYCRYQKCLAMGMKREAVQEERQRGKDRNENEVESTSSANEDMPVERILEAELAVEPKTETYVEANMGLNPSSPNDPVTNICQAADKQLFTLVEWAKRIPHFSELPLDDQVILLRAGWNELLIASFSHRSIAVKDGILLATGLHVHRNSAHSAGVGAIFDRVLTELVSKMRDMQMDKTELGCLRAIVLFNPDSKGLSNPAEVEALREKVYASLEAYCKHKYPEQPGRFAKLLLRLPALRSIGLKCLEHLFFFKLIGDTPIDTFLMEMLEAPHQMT
row,SMILES,outcome
1,Nc1ccc(S(N)(=O)=O)cc1,inactive
2,N[C@@H](Cc1cc(I)c(Oc2cc(I)c(O)c(I)c2)c(I)c1)C(=O)O,inactive
3,CS(=O)(=O)OCCCCOS(C)(=O)=O,inactive
4,CCc1nc(N)nc(N)c1-c1ccc(Cl)cc1,inactive
5,COc1cc(OC)c(C(=O)CCCN2CCCC2)c(OC)c1,inactive
6,CNC[C@H](O)c1ccc(O)c(O)c1,inactive
7,COC(=O)[C@H](Cc1ccccc1)NC(=O)[C@@H](N)CC(=O)O (H-Asp-Phe-OMe),inactive
8,CCCc1cc(=O)[nH]c(=S)[nH]1,inactive
9,c1ccc2[nH]c(-c3cscn3)nc2c1,inactive
10,CC1(C)NC(=O)N(c2ccc([N+](=O)[O-])c(C(F)(F)F)c2)C1=O,inactive
11,Cc1ccc(C)c(OCCCC(C)(C)C(=O)O)c1,inactive
12,COc1c2occc2cc2ccc(=O)oc12,inactive

# Biological target: Thyroid hormone receptor beta (Homo sapiens) (UniProt P10828)
# Test: qHTS assay for small molecule agonists of thyroid hormone receptor beta signaling (AID 588545)
# Settings: TR-UAS-bla GripTite HEK 293, beta-lactamase ratio, agonist mode, 18 h, percent of T3 response, DMSO as zero; series mostly up to 76.7 µM
# How it was run: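 HEK 293 TR-UAS-bla; agonist mode; 18 hrs, 37 C; CCF4, ex 405/em 460 and 530 nm; norm. T3 10 nM = 100%, DMSO = 0%; Hill fit → EC50, efficacy.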
# Sequence of Thyroid hormone receptor beta (Homo sapiens) (P10828 whole entry, looked up): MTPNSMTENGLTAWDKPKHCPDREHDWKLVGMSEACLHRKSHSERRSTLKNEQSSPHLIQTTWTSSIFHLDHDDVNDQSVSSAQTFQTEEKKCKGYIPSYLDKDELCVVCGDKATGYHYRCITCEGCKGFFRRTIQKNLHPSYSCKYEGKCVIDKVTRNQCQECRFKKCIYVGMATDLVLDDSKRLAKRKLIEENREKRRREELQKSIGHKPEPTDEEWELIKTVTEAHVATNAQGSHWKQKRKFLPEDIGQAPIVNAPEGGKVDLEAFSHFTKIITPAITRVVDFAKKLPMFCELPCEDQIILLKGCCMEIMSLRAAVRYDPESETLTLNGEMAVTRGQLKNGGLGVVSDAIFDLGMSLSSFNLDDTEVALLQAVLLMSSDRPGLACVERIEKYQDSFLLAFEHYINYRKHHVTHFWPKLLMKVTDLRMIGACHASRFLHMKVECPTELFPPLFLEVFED
row,SMILES,outcome
1,Nc1ccc(S(N)(=O)=O)cc1,inactive
2,CC(=O)N1CCN(c2ccc(OC[C@H]3CO[C@](Cn4ccnc4)(c4ccc(Cl)cc4Cl)O3)cc2)CC1,inactive
3,Cc1cc(O)c2c(c1)C(=O)c1cc(O)cc(O)c1C2=O,inactive
4,CCc1nc(N)nc(N)c1-c1ccc(Cl)cc1,inactive
5,COc1cc(OC)c(C(=O)CCCN2CCCC2)c(OC)c1,inactive
6,CNC[C@H](O)c1ccc(O)c(O)c1,inactive
7,CN(C)c1ccc2nc3ccc(=[N+](C)C)cc-3sc2c1,inactive
8,COC(=O)[C@H](Cc1ccccc1)NC(=O)[C@@H](N)CC(=O)O (H-Asp-Phe-OMe),inactive
9,CCCc1cc(=O)[nH]c(=S)[nH]1,inactive
10,c1ccc2[nH]c(-c3cscn3)nc2c1,inactive
11,CC1(C)NC(=O)N(c2ccc([N+](=O)[O-])c(C(F)(F)F)c2)C1=O,inactive
12,CCN(CC)C(=S)SSC(=S)N(CC)CC,inactive
13,Nc1nc(Cl)nc2c1ncn2[C@H]1C[C@H](O)[C@@H](CO)O1,inactive
14,Cc1ccc(C)c(OCCCC(C)(C)C(=O)O)c1,inactive
15,O=c1c(O)c(-c2ccc(O)cc2O)oc2cc(O)cc(O)c12,inactive
16,COc1c2occc2cc2ccc(=O)oc12,inactive
17,NS(=O)(=O)c1cc(C(=O)O)c(NCc2ccco2)cc1Cl,inactive
